LGR2 inh – inhibitors of bursicon-induced LGR2 CRE-luciferase signal, primary screen, cell-based, HEK293, CRE-luciferase reporter, bursicon stimulation | Drosophila bursicon receptor LGR2 (rickets) | inhibition, % at 9.99 µM | 0.35% of 380,000 active | bursicon-stimulated, 4 h | AID 720647, 2013;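 active = drop in luminescence signal, shown as inhibition above about 50% in the replicate tests, limit read from the data, passing the limit was not always enough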;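 note: agonist challenge used bursicon conditioned medium at about half maximal strength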
TROY signal inh – inhibitors of TROY-driven NF-kB signaling, primary screen, Q293 LMP1-TROYcd cells, NF-kB luciferase, uHTS. 0.98% of 360,000 active. Q293 LMP1-TROYcd NF-kB luciferase reporter, 4 h. inhibition, % at 10 µM. AID 1347056, 2019;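 active = compounds whose plate-normalised and pattern-corrected inhibition of the luciferase reporter signal at the single screening dose is 50% or more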
HSP90 refold inh – HSP90 inhibitors, primary screen, cell lysate, luminescence. Heat shock protein HSP 90 (rabbit reticulocyte lysate; luciferase refolding). Rabbit reticulocyte lysate, luciferase refolding luminescence, 3 h. inhibition, % at 5.6 µM. 0.91% of 290,000 active;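 active = inhibition above the screen-wide mean plus 3 SD, computed separately per campaign, cut at about 16% in these data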;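 note: 0% = DMSO wells and 100% = 60 µM geldanamycin wells; inhibitors lower the luminescence because luciferase stays unfolded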
TWEAK Fn14 block – inhibitors of TWEAK-Fn14 signaling, primary screen, luciferase reporter cells, uHTS | inhibition, % at 10 µM | 2% of 360,000 active | TWEAK-stimulated Fn14 reporter cells, luciferase luminescence, 8 h; in the data active = inhibition above about 50%
Starred values were filed as active, the others as inactive. Shown are actives, neighbours in structure and some others; about 2.2% of the full set was active somewhere.

Results for COC(=O)C12OCC34C(CC5C(C)=C(O)C(=O)CC5(C)C3C(O)C1O)OC(=O)C(OC(=O)C=C(C)C)C24 (stereo not drawn) ?
LGR2 inh: 100.0*; TROY signal inh: 85.5*; TWEAK Fn14 block: 94.9*

Results for O=C(N/N=C/c1ccc2cccnc2c1)c1ccco1 ?
LGR2 inh: 41.8; TROY signal inh: 32.3; HSP90 refold inh: 14.5; TWEAK Fn14 block: 51.9*

What do the screens show for `Cc1nn(-c2ccccc2)c(C)c1/C=N/NC(=O)c1cc(-c2cccs2)[nH]n1`?
TROY signal inh: 4.0; HSP90 refold inh: 2.0; TWEAK Fn14 block: 35.1

How did CC(NC(=O)Cn1cnc([N+](=O)[O-])n1)c1ccccc1 (stereo not drawn) do in these assays?
TROY signal inh: -2.0; HSP90 refold inh: 16.3*; TWEAK Fn14 block: -1.5

What do the screens show for `O=C(C[C@H]1CC[C@H](NC(=O)NC2CCCCC2)[C@@H](CO)O1)NCc1ccc(F)cc1`?
LGR2 inh: -14.3

What do the screens show for `Cc1occc1-c1nc(-c2ccncc2)no1`?
TROY signal inh: -9.1; HSP90 refold inh: -1.0; TWEAK Fn14 block: -27.9

What do the screens show for `COc1cccc(C(=O)/C=C/Nc2ccc(S(=O)(=O)Nc3ccc(C(C)=O)cc3)cc2)c1`?
LGR2 inh: -39.3; TROY signal inh: 16.5; HSP90 refold inh: 4.0; TWEAK Fn14 block: 27.7

What do the screens show for `COc1ccc2c(c1)C1=C(CC2)C(c2ccc(C)cc2)NC(=S)N1` (stereo not drawn)?
TROY signal inh: -27.6; HSP90 refold inh: 2.3; TWEAK Fn14 block: 16.7

How did CCN(CC)CCN(Cc1cc2cc(C)cc(C)c2[nH]c1=O)C(=S)NCc1ccco1 do in these assays?
LGR2 inh: 17.1; TROY signal inh: 18.2; HSP90 refold inh: 0.0; TWEAK Fn14 block: 4.8

What do the screens show for `Cc1ccc(C(=O)/C=C2\NCCNC2=O)cc1`?
TROY signal inh: -28.5; HSP90 refold inh: 7.2; TWEAK Fn14 block: 14.6

How did O=C(C[C@@H]1C=C[C@@H](NC(=O)c2ccccc2)[C@@H](CO)O1)NCCc1ccncc1 do in these assays?
LGR2 inh: -17.4

How did COc1ccc2cnn(Cc3ccccc3)c(=O)c2c1OC do in these assays?
TROY signal inh: 50.9*; HSP90 refold inh: 0.1; TWEAK Fn14 block: 27.8

What do the screens show for `C=CCC[C@@H](Cc1ccc(F)cc1)C(=O)OC[C@@H](Cc1c[nH]c2ccccc12)NC(=O)[C@H](CC=C)CC(=O)N(CCO)Cc1ccccc1`?
LGR2 inh: 43.4; TROY signal inh: 33.2; TWEAK Fn14 block: 57.5*

Results for Cc1nc(-c2ccccc2)cn(O)c1=O ?
LGR2 inh: 19.8; TROY signal inh: 5.9; HSP90 refold inh: 2.6; TWEAK Fn14 block: 64.5*

How did O=C(/C=C/c1ccc2c(c1)OCO2)Nc1nncs1 do in these assays?
LGR2 inh: -44.9; TROY signal inh: -23.1; HSP90 refold inh: 1.7; TWEAK Fn14 block: 10.4

How did COc1cc(/C=N/Nc2ccccn2)ccc1O do in these assays?
LGR2 inh: -55.3; TROY signal inh: 87.5*; HSP90 refold inh: -0.5; TWEAK Fn14 block: 63.1*

How did CC1(C)CC(=O)C2=C(C1)Oc1nc3ccccc3cc1C2C(C#N)C#N (stereo not drawn) do in these assays?
TROY signal inh: 12.4; HSP90 refold inh: 1.2; TWEAK Fn14 block: 68.6*

What do the screens show for `Cn1c(=Nc2ccc(N3CCOCC3)cc2)ccc2ccccc21`?
HSP90 refold inh: -2.8; TWEAK Fn14 block: 72.0*

How did C[C@@H](NC(=O)C[C@@H]1C[C@H]2c3cc(NC(=O)C4CCC4)ccc3O[C@H]2[C@H](CO)O1)c1ccccc1 do in these assays?
LGR2 inh: 17.1

How did Cc1cccc(Oc2ccc(N)cc2)c1 do in these assays?
TROY signal inh: -34.9; HSP90 refold inh: 9.9; TWEAK Fn14 block: -5.1

Results for CC(=NNc1nc2ccccc2s1)c1ncccn1 ?
LGR2 inh: -43.7; TROY signal inh: -8.2; TWEAK Fn14 block: 30.9

How did O=C(Nc1cccc(-c2nnc(-c3ccccc3)o2)c1)c1ccc(Br)o1 do in these assays?
LGR2 inh: -1.7; TROY signal inh: 58.4*; HSP90 refold inh: 5.7; TWEAK Fn14 block: 40.2

Results for COc1cccc(NC(=O)c2nc(S(C)(=O)=O)ncc2Cl)c1 ?
LGR2 inh: 1.5; TROY signal inh: 53.0*; HSP90 refold inh: -2.6; TWEAK Fn14 block: 74.4*

How did CCc1ccc(/C=C/C(=O)c2c(C)cc(C)[nH]c2=O)cc1 do in these assays?
TROY signal inh: 44.2; HSP90 refold inh: 3.5; TWEAK Fn14 block: 79.5*

What do the screens show for `COc1ccc(NC(=O)/C(Cl)=C(/Cl)S(=O)Cc2ccccc2)cn1` (stereo not drawn)?
TROY signal inh: 63.0*; HSP90 refold inh: 5.8; TWEAK Fn14 block: 97.8*
